In PubChem BioAssay (Tox21):
“And” between values parts separate entries of the source, which are not always exact repeats. Equal values may be shown once. Inconclusive results are not listed. The source holds several records for some structures; these can differ, active in one and inactive in another. The source made the active and inactive calls. Unless noted, the call rests on the fitted dose curve.

Experiments:
[1] = Nuclear factor erythroid 2-related factor 2/antioxidant responsive element (Nrf2/ARE) small molecule agonists: qHTS cell viability counter screen in human keratinocytes (AID 1919968; active means well fitted curve in the direction sought with a large enough effect in the repeat runs; an effect the other way counts as inactive or inconclusive; further: nearly all actives have a fitted effect of over 55% in size; further: potency means the concentration at half of the fitted maximal effect)
Outline: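 Seed 1,500 KeratinoSens cells per well, then incubate 5 h at 37 C/5% CO2. Add compounds in DMSO and incubate 23 h. Add CellTiter-Fluor, wait 1 h and read fluorescence.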

[2] = Nuclear factor erythroid 2-related factor 2/antioxidant responsive element (Nrf2/ARE) small molecule agonists: luciferase reporter gene qHTS assay in human keratinocytes (AID 1919969); further: nearly all actives have a fitted effect of over 35% in size; further: potency means the concentration at half of the fitted maximal effect
[3] = target: Gonadotropin-releasing hormone receptor (Homo sapiens) (UniProt P30968); experiment: Human gonadotropin-releasing hormone receptor (GnRHR) small molecule agonists, calcium flux assay in GnRHR-HEK293 cells (AID 1920063); further: nearly all actives have a fitted effect of over 35% in size
Gonadotropin-releasing hormone receptor (Homo sapiens), sequence (P30968 whole entry, looked up): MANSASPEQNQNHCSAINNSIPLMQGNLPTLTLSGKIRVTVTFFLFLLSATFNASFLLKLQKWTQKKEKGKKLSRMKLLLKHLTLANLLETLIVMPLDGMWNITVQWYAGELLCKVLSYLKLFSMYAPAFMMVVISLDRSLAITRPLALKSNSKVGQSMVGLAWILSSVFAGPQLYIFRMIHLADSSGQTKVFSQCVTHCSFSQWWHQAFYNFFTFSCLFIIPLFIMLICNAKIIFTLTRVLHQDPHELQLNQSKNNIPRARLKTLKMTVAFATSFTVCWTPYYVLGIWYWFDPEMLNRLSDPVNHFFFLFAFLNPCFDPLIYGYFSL
Outline: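 Cells: HEK293 stably expressing human GnRHR. Steps: overnight (18 h) culture, 1 h calcium dye loading at 37 C, compound addition, kinetic fluorescence read at 480/540 nm. Each compound tested at 15 concentrations in triplicate.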

[4] = target: KiSS-1 receptor (Homo sapiens) (UniProt Q969F8); experiment: Human kisspeptin (KISS1R) small molecule agonists, calcium flux assay in KISS1R-HEK293 cells (AID 1920064; active means well fitted curve in the direction sought with a large enough effect in the repeat runs; an effect the other way counts as inactive or inconclusive)
KiSS-1 receptor (Homo sapiens), sequence (Q969F8 whole entry, looked up): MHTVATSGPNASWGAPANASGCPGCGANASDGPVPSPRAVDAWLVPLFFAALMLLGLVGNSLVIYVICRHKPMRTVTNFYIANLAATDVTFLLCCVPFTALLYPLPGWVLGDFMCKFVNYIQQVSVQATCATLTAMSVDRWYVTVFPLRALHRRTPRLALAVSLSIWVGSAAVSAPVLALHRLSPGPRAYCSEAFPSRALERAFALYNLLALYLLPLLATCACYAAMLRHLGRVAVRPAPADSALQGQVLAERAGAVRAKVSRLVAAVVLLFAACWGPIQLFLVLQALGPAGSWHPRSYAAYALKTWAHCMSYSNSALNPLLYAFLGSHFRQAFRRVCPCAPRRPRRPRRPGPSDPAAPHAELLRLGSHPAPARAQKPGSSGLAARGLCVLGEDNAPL
Outline: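 Cells plated and incubated 18 h; dye added, 1 h at 37 C; compounds in DMSO pinned in; signal read at 480/540 nm every second for 3 min. Each compound tested at 15 concentrations in triplicate.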

[5] = G protein-coupled receptor (GPCR) small molecule agonists, calcium flux assay: HEK293 wild type cell line counter screen (AID 1920065)
Outline: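 Counter-screen of the Tox21 10K library for non-specific calcium release: dye-loaded cells received compounds in DMSO and were monitored by kinetic fluorescence (480/540 nm, 3 min). Fifteen concentrations, run in triplicate.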

[6] = p53 small molecule agonists, cell-based qHTS assay with rat liver microsomes (AID 1963578)
Outline: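 Quantitative HTS of the Tox21 10K library: p53RE-bla cells, rat liver microsomes plus NADPH at 0.5 mg/mL final each, 16 h at 37 C, beta-lactamase fluorescence detection.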

[7] = p53 small molecule agonists, cell-based qHTS assay with human liver microsomes: qHTS cell viability counter screen (AID 1963579); further: nearly all actives have a fitted effect of over 45% in size
Outline: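 Viability of p53RE-bla cells is measured as CellTiter-Glo luminescence following a 16 h, 37 C incubation with compound, liver microsomes from human donors and NADPH.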

[8] = p53 small molecule agonists, cell-based qHTS assay with rat liver microsomes: qHTS cell viability counter screen (AID 1963580); further: nearly all actives have a fitted effect of over 45% in size
Outline: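 p53RE-bla HCT-116 cells were exposed 16 h at 37 C to compounds with rat liver microsomes (0.5 mg/mL) and NADPH (0.5 mg/mL). Viability was measured in the same wells as ATP content by CellTiter-Glo luminescence.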

[9] = p53 small molecule agonists, cell-based qHTS assay: qHTS cell viability counter screen (AID 1963581); further: nearly all actives have a fitted effect of over 45% in size
Outline: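 Cells: HCT-116 with p53 response element-driven beta-lactamase. Treatment: 16 h, 37 C, compounds in DMSO. Read: CellTiter-Glo luminescence after 30 min RT.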

[10] = p53 small molecule agonists, cell-based qHTS assay (AID 1963582; active means well fitted activation curve with a large enough effect in the signal ratio in the repeat runs, not every such curve was filed as active; the % refers to the signal ratio)
Outline: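 Quantitative HTS in p53RE-bla cells: after a 5 h settling period, compounds delivered in DMSO were left on cells for 16 h at 37 C, and reporter induction was measured as fluorescence following 2 h substrate loading.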

[11] = target: 5-hydroxytryptamine receptor 2A (Homo sapiens) (UniProt P28223); experiment: 5-hydroxytryptamine receptor 2A (HTR2A) small molecule antagonists, cell-based qHTS assay (AID 1963586); further: nearly all actives have a fitted effect of over 45% in size
5-hydroxytryptamine receptor 2A (Homo sapiens), sequence (P28223 whole entry, looked up): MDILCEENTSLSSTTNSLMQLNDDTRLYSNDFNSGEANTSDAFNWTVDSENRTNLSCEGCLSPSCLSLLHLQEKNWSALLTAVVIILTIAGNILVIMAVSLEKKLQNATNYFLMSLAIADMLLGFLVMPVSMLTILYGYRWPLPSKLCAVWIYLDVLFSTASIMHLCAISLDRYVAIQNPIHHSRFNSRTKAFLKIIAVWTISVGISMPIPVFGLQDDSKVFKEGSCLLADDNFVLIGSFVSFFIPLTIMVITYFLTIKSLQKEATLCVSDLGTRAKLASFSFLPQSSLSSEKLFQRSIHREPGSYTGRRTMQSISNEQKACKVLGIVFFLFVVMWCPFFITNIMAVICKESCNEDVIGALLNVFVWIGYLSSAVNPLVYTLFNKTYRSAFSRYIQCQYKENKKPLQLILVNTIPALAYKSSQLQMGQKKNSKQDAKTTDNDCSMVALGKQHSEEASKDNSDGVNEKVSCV
Outline: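 Antagonist-mode intracellular calcium assay: DOI (4 nM) added after 5 min compound pre-incubation at room temperature to dye-loaded HTR2A-CHO cells. Fluorescence followed for 3 min, sampled every second.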

[12] = target: 5-hydroxytryptamine receptor 2A (Homo sapiens) (UniProt P28223); experiment: 5-hydroxytryptamine receptor 2A (HTR2A) small molecule agonists, cell-based qHTS assay (AID 1963587); further: nearly all actives have a fitted effect of over 30% in size
Outline: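 CHO cells stably expressing human HTR2A, plated 18 h, loaded with calcium dye 1 h at 37 C. Agonist mode: compounds added and intracellular calcium fluorescence recorded kinetically for 2 min at 1 sec intervals.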

[13] = target: Muscarinic acetylcholine receptor M1 (Homo sapiens) (UniProt P11229); experiment: Cholinergic receptor muscarinic 1 (CHRM1) small molecule antagonists, cell-based qHTS assay (AID 1963588); further: nearly all actives have a fitted effect of over 40% in size; further: potency means the concentration at half of the fitted maximal effect
Muscarinic acetylcholine receptor M1 (Homo sapiens), sequence (P11229 whole entry, looked up): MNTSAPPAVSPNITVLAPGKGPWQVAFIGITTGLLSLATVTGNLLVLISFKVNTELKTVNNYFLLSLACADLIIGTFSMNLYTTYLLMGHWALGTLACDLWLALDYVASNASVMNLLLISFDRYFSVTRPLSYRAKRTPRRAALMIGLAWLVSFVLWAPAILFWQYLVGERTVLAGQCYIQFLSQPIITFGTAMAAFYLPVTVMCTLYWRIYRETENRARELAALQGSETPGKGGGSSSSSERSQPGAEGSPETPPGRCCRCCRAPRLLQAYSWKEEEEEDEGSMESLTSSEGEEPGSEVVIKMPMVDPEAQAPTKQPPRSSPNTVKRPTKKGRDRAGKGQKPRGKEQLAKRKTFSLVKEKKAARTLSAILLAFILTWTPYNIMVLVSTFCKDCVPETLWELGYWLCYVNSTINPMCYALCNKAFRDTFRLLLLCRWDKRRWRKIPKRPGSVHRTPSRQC
Outline: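 CHRM1-CHO calcium-flux assay, antagonist mode. Cells were seeded 18 h, dye-loaded 1 h at 37 C and given compound for 5 min at RT, then acetylcholine was added at 50nM. FDSS fluorescence was read 3 min; 15 concentrations, three runs.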

[14] = target: Muscarinic acetylcholine receptor M1 (Homo sapiens) (UniProt P11229); experiment: Cholinergic receptor muscarinic 1 (CHRM1) small molecule agonists, cell-based qHTS assay (AID 1963589); further: nearly all actives have a fitted effect of over 35% in size
Outline: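 Agonist-mode qHTS in CHO cells stably carrying human muscarinic M1. Intracellular calcium is tracked by fluorescence every second after compound transfer; each compound runs at 15 concentrations in three independent runs.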

[15] = cAMP Responsive Elements (CRE) small molecule agonists, cell-based qHTS assay (AID 1963590)
Outline: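 Agonist mode qHTS in CRE-bla HEK 293T cells: compounds dosed from DMSO for 3 h at 37 C/5% CO2, followed by LiveBLAzer B/G FRET substrate for 2 h at room temperature.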

[16] = cAMP Responsive Elements (CRE) small molecule antagonists, cell-based qHTS assay (AID 1963591; active means well fitted inhibition curve with a large enough effect in the signal ratio in the repeat runs, not every such curve was filed as active; the % refers to the signal ratio)
Outline: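 Antagonist mode: test compounds are co-incubated with the adenylyl cyclase activator NKH477 (0.25 uM final) on CRE-bla HEK293T cells for 3 h at 37 °C, followed by LiveBLAzer substrate loading.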

[17] = target: Beta-2 adrenergic receptor (Homo sapiens) (UniProt P07550); experiment: Adrenergic beta2 receptor (ADRB2) small molecule antagonists, cell-based qHTS assay (AID 1963592); further: series mostly up to about 92 µM; nearly all actives have a fitted effect of over 50% in size
Beta-2 adrenergic receptor (Homo sapiens), sequence (P07550 whole entry, looked up): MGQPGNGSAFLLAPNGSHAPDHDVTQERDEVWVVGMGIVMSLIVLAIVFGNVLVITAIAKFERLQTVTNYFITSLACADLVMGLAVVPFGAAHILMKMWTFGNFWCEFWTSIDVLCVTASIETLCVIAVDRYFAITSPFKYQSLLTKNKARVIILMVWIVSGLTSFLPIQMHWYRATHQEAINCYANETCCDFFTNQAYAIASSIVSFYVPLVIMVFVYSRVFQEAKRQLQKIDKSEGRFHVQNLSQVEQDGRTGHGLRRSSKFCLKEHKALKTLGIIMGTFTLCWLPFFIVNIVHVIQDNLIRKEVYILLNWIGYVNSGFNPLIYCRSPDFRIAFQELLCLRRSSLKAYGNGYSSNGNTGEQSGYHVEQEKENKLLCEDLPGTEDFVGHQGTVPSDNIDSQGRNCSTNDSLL
Outline: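 Cells (CHO, stable ADRB2 overexpression) incubated 18-20hr at 37C; compounds added from DMSO; agonist mix (1nM isoproterenol, 100uM IBMX, 25uM Ro-20-1724) added; 0.5hr RT; d2-cAMP and anti-cAMP-cryptate added; 1hr RT; 665/615 nm read.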

[18] = target: Beta-2 adrenergic receptor (Homo sapiens) (UniProt P07550); experiment: Adrenergic beta2 receptor (ADRB2) small molecule agonists, cell-based qHTS assay (AID 1963593);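 further: CHO cells stably overexpressing human ADRB2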
Outline: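 CHO cells stably over-expressing ADRB2 were plated overnight at 37C, then dosed with compounds plus a stimulation mix containing 100uM IBMX and 25uM Ro-20-1724 for 0.5hr at room temperature. cAMP was measured by HTRF competition, 1hr.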

[19] = target: D(2) dopamine receptor (Homo sapiens) (UniProt P14416); experiment: Dopamine D2 receptor (DRD2) small molecule agonists, cell-based qHTS assay (AID 1963594); further: nearly all actives have a fitted effect of over 35% in size
D(2) dopamine receptor (Homo sapiens), sequence (P14416 whole entry, looked up): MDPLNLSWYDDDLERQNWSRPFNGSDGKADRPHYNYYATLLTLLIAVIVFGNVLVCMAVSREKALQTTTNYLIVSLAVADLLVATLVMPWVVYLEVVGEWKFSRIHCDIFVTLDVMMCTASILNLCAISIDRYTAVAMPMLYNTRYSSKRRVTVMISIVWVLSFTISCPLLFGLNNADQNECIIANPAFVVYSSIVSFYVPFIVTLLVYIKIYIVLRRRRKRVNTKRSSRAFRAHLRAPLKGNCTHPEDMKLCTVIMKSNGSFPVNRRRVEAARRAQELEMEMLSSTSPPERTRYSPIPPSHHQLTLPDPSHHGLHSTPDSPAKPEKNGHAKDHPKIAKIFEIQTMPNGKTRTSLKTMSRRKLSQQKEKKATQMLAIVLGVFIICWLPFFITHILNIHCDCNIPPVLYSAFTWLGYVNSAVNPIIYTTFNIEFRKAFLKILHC
Outline: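 HEK293 cells stably expressing human DRD2, pre-treated with PDE inhibitor Ro20-1724 (0.1 mM final) and compound 10 min at room temperature, then stimulated with NKH477 (200nM […]) for 30 min. cAMP read by HTRF (665/620 nm).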

[20] = target: D(2) dopamine receptor (Homo sapiens) (UniProt P14416); experiment: Dopamine D2 receptor (DRD2) small molecule antagonists, cell-based qHTS assay (AID 1963595; active means well fitted inhibition curve with a large enough effect in the signal ratio in the repeat runs, with a control signal flat; the % refers to the signal ratio)
Outline: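 HTRF cAMP read-out at 665 and 620 nm emission (340 nm excitation). Antagonist mode: compounds were tested against 12 nM quinpirole in DRD2-HEK293 cells, with 200 nM NKH477 raising cAMP and 0.1 mM Ro20-1724 blocking its breakdown.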
On the % scale 0 is the no-effect control and ±100 the full control effect.

CC(C)CON=O
inactive: Potency [1] | Potency [2] | Potency [3] | Potency [4] | Potency [5] | Potency [6] | activity change, negative = cytotoxicity [7] -1.64% [at 13.5 µM] | Potency [8] | Potency [9] | Potency [10] | Potency [11] | Potency [12] | Potency [13] | Potency [14] | Potency [15] | Potency [16] | Potency [17] | Potency [18] | Potency [19]

Cc1cc(Cl)ccc1N=CN(C)C
inactive: Potency [1] | Potency [2] | Potency [3] | Potency [4] | Potency [5] | Potency [6] | Potency [7] | Potency [8] | Potency [9] | Potency [10] | Potency [11] | Potency [13] | Potency [14] | Potency [15] | Potency [16] | Potency [17] | Potency [20]

ClC1=C(Cl)C2(Cl)C3C(Cl)C=CC3C1(Cl)C2(Cl)Cl (centres undefined)
active: Potency [1] 27.4 µM and 61.1 µM
inactive: Potency [2] | Potency [3] | Potency [4] | Potency [5] | Potency [7] | Potency [8] | Potency [10] | Potency [11] | Potency [12] | Potency [13] | Potency [14] | Potency [15] | Potency [16] | Potency [17] | Potency [19] | Potency [20]

COCCC#N
inactive: Potency [1] | Potency [2] | Potency [3] | Potency [4] | Potency [5] | Potency [6] | Potency [7] | Potency [8] | Potency [9] | Potency [10] | Potency [11] | Potency [12] | Potency [13] | Potency [14] | Potency [15] | Potency [16] | Potency [17] | Potency [18] | Potency [19] | Potency [20]

O=P(Oc1ccccc1)(Oc1ccccc1)Oc1ccccc1
inactive: Potency [1] | Potency [3] | Potency [4] | Potency [5] | Potency [7] | Potency [9] | Potency [12] | Potency [13] | Potency [14] | Potency [15] | Potency [16] | Potency [17] | Potency [19] | Potency [20]
60.8 µM (active) and inactive: Potency [2]

Cn1c(-c2ccccc2)cc(-c2ccccc2)[n+]1C
6.66 µM (active) and inactive: Potency [13]
inactive: Potency [1] | Potency [2] | Potency [3] | Potency [4] | Potency [5] | Potency [6] | Potency [7] | Potency [8] | Potency [9] | Potency [11] | Potency [12] | Potency [14] | Potency [16] | Potency [18] | Potency [19] | Potency [20]

Cl/C=C\C[N+]12CN3CN(CN(C3)C1)C2
inactive: Potency [1] | Potency [3] | Potency [4] | Potency [5] | Potency [7] | Potency [8] | Potency [9] | Potency [11] | Potency [12] | Potency [13] | Potency [14] | Potency [15] | Potency [16] | Potency [17] | Potency [18] | Potency [19]
active: Potency [2] 68.6 µM

CNC(=S)S
inactive: Potency [1] | Potency [2] | Potency [3] | Potency [4] | Potency [5] | Potency [8] | Potency [9] | Potency [10] | Potency [11] | Potency [12] | Potency [13] | Potency [15] | Potency [16] | Potency [17] | Potency [18] | Potency [19] | Potency [20]
